Source: PubChem
Only some compounds are listed: those with a hit (about 11% of all), similar ones and a draw of the others.
NIH3T3 tox: NIH 3T3 cell cytotoxicity; Potency, µM (doses to about 96.7 µM), inactives show at the highest dose activity change, negative = cytotoxicity, most hits filed as inhibitors; NIH 3T3 viability, CellTiter-Glo ATP luminescence, 48-72 h; 94,000 tested, 4.3% active; note: nearly all actives have a fitted effect of over 55% in size
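First NIH 3T3 cells are plated at 400 cells/well; next compound is pinned in; then plates incubate 48 or 72 hr at 37 °C; finally CellTiter-Glo is added and luminescence read after 10 min.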
NPR1 antag: human Npr1 receptor antagonism. HEK293 hNpr1 GloSensor cGMP, ANP-stimulated luminescence. Potency, µM (top dose mostly 46.3 µM), for the others: top-dose activity change, negative = inhibition, hits mostly inhibitors. 76,000 tested, 1.6% active. AID 1347048; calls by dose curve; note: nearly all actives have a fitted effect of over 60% in size
Target sequence (P16066 whole entry, looked up): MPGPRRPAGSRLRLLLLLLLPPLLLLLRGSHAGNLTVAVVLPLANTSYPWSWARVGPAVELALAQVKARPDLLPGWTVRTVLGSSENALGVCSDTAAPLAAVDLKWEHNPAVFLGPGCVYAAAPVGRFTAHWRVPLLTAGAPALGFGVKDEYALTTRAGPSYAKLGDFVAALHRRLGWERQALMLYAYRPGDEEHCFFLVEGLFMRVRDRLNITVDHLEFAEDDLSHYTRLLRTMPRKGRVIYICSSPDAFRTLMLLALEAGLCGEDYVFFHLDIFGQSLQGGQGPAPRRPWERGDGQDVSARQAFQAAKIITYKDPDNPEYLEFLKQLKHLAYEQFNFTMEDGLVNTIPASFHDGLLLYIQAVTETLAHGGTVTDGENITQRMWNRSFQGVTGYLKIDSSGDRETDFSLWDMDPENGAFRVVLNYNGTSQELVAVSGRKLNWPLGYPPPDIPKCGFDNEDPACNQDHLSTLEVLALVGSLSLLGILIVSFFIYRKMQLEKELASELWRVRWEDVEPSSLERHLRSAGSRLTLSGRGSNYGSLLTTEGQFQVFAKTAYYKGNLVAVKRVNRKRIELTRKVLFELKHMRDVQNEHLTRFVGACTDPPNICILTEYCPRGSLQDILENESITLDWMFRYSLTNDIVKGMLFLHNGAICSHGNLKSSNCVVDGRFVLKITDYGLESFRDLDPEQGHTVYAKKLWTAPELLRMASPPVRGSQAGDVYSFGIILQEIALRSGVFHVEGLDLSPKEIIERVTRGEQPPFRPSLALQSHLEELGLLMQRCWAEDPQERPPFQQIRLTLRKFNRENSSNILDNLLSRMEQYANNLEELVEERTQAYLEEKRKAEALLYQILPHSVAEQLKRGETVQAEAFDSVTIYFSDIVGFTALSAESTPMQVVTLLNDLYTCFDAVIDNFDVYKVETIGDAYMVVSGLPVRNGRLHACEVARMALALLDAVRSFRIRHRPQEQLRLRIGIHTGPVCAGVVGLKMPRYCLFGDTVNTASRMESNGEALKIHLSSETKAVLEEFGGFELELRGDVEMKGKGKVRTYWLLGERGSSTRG
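Compound pre-incubated 30 min at room temperature on GloSensor-loaded HEK293 cells stably carrying hNpr1 and the pGS-40F cGMP biosensor. Stimulation uses hNppA at 0.1 nM final; luminescence is taken at baseline and 20 min post-agonist.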
HEK cytotox: kills HEK 293 cells; HEK 293 viability, ATP luminescence (CellTiter-Glo), 48-72 h; Potency, µM (doses to about 115 µM), inactives show top-dose activity change, negative = cytotoxicity, actives largely listed as inhibitors; 94,000 tested, 6.6% active; AID 1345083; note: nearly all actives have a fitted effect of over 60% in size
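qHTS cytotoxicity; HEK 293, 250 cells/well; compound pinned; 48 or 72 hr, 37 degree Celsius, 5% CO2, 95% humidity; CellTiter-Glo, 10 min RT; luminescence (ATP).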
FLuc inh: inhibitors of firefly (Photinus pyralis) luciferase | purified P. pyralis luciferase, luminescence, biochemical | P08659 | 76,000 tested, 2.5% active | Potency, µM (titrated, usually from 115 µM), usual class: inhibitors; note: nearly all actives have a fitted effect of over 65% in size
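Biochemical qHTS: compound (6-point titration) added to 10uM D-luciferin plus 10uM ATP in Tris acetate pH 7.5 buffer with Mg, Tween-20 and BSA, then purified enzyme at 10nM; light output imaged.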
* = called active by the depositor; ! = not active in a repeat; [ ] = dose if it differs, or a comment. Unless noted, calls come from the whole dose curve; as a rule, active = well fitted curve in the direction sought with a large enough effect; inconclusive = small, poorly fitted or top-dose-only effect, or another doubt; inactive = no such curve, though single readings can be large; an effect the other way counts as inactive or inconclusive. % is set by controls: 0 for no effect and ±100 for the full control effect; potency is the fitted concentration of half-maximal effect.

What do the screens show for `COCC1CN(C2CCC2)CC12CCN(Cc1ccc(OC)c(OC)c1)CC2` (centres undefined)?
NIH3T3 tox: inconclusive; NPR1 antag: -10.0%; HEK cytotox: inconclusive; FLuc inh: inactive

What do the screens show for `O=c1n(-c2ccc(C(F)(F)F)cc2)nc2n1CCN(Cc1ccccc1)C2`?
NIH3T3 tox: inconclusive; NPR1 antag: 1.4%; HEK cytotox: 7.94µM*!; FLuc inh: inactive

What do the screens show for `COc1ccc(CN2C[C@@H]3C[C@@H](C(N)=O)N(C(=O)C(C)C)c4cccc(c43)C2=O)cc1`?
NIH3T3 tox: inconclusive; HEK cytotox: -6.2%[57.5 µM]

What do the screens show for `COc1ccc(-c2cc3c(=O)n(CCNC(=O)c4cc(F)cc(F)c4)ccn3n2)cc1`?
NIH3T3 tox: inconclusive; NPR1 antag: -19.3%; HEK cytotox: inconclusive; FLuc inh: 2µM*

What do the screens show for `Cc1cc(C[C@@H]2COC[C@@H]2NC(=O)CCn2c(C)cc3ccccc32)on1`?
NIH3T3 tox: -12.5%; NPR1 antag: 9.0%; HEK cytotox: -9.2%; FLuc inh: inactive

What do the screens show for `CC(C(=O)N1CCCN(c2cc(-c3ccc(Cl)cc3)[nH]n2)CC1)c1ccccc1` (centres undefined)?
NIH3T3 tox: 35.5µM*; NPR1 antag: inconclusive; HEK cytotox: 39.8µM*; FLuc inh: inconclusive

How did O=C(C1CCCCC1)N1CC(N(Cc2ccccn2)C(=O)Nc2ccccc2)C1 do in these assays?
NIH3T3 tox: -19.5%; HEK cytotox: -1.5%

Results for COc1ccc(CN2CC3(CCN(S(=O)(=O)Cc4ccccc4)CC3)C2=O)cc1 ?
NIH3T3 tox: inconclusive; NPR1 antag: -20.9%; HEK cytotox: inconclusive; FLuc inh: inactive

What do the screens show for `CNC(=O)c1cc(C)cc2onc(C3CCCN3C(=O)Cc3ccccc3)c12` (centres undefined)?
NIH3T3 tox: -17.7%; HEK cytotox: 1.5%

Results for Cc1nn2c(c1-c1ccccc1N1CCCC1)N(C(=O)c1cc3ccccc3n1C)CCC2 ?
NIH3T3 tox: 35.5µM*; NPR1 antag: -18.6%[70.6 µM]; HEK cytotox: 50.1µM*; FLuc inh: inactive

What do the screens show for `CCCC(=O)Nc1cc(C2CC2)nn1C`?
NIH3T3 tox: -18.2%[174 µM]; HEK cytotox: 2.3%[230 µM]

How did O=C(NCCc1ccccc1)C1CCCN1C(=O)c1cccc(-c2cccnc2)c1 (centres undefined) do in these assays?
NIH3T3 tox: inconclusive; HEK cytotox: -17.1%

What do the screens show for `CCCCCN(CCC(=O)NCCC(C)C)C(=O)c1cc(C)oc1C`?
NIH3T3 tox: inconclusive; NPR1 antag: -23.0%; HEK cytotox: 28.2µM*; FLuc inh: inactive

Results for O=C(c1cc2ccccc2[nH]1)N1CCCC2(C1)NC(=O)N(Cc1ccccc1)C2=O (centres undefined) ?
NIH3T3 tox: -28.3%; NPR1 antag: -0.5%; HEK cytotox: inconclusive; FLuc inh: inactive

Results for Fc1ccccc1-c1noc(NCc2ccccc2)n1 ?
NIH3T3 tox: inconclusive; NPR1 antag: -7.9%; HEK cytotox: inconclusive; FLuc inh: 28.2µM*

What do the screens show for `COCC1CN(C2CCC2)CC12CCN(Cc1cccc(OC)c1OC)CC2` (centres undefined)?
NIH3T3 tox: inconclusive; NPR1 antag: -1.7%; HEK cytotox: 44.7µM*; FLuc inh: inactive

Results for COc1cc(F)ccc1-c1cc(C(=O)NCc2c(C)cc(C)[nH]c2=O)c2c(c1)N(C(C)C)CCO2 ?
NIH3T3 tox: 39.8µM*; NPR1 antag: 0.4%; HEK cytotox: 44.7µM*; FLuc inh: inactive

What do the screens show for `CCN(Cc1ccncc1)C(=O)CCC1CCN(S(=O)(=O)c2ccccc2)CC1`?
NIH3T3 tox: inconclusive; NPR1 antag: -18.1%; HEK cytotox: inconclusive; FLuc inh: inactive

How did CCCCN(CCC(=O)NCCc1ccccc1)C(=O)c1cc(C)oc1C do in these assays?
NIH3T3 tox: 35.5µM*; NPR1 antag: inconclusive; HEK cytotox: 14.1µM*; FLuc inh: inactive

Results for CC1(C(=O)NCC2CC2)CCc2cnc(Nc3ccccc3)nc21 (centres undefined) ?
NIH3T3 tox: inconclusive; NPR1 antag: -1.8%[70.6 µM]; HEK cytotox: 100µM*; FLuc inh: inactive

How did O=C(Nc1ccc(Oc2ccccc2)cc1)N[C@H]1CO[C@H]2[C@@H]1OC[C@@H]2n1nnnc1Oc1ccc(-n2cncn2)cc1 do in these assays?
NIH3T3 tox: inconclusive; NPR1 antag: -24.6%; HEK cytotox: 25.1µM*; FLuc inh: inactive

Results for N#Cc1cccc(CN2CCOC[C@H]2c2ncc(-c3ccc(F)cc3)[nH]2)c1 ?
NIH3T3 tox: inconclusive; NPR1 antag: 0.2%[70.6 µM]; HEK cytotox: 63.1µM*; FLuc inh: inactive

Results for COCC1CN(C2CCC2)CC12CCN(C(=O)C1(c3ccccc3)CC1)CC2 (centres undefined) ?
NIH3T3 tox: inconclusive; NPR1 antag: -27.5%; HEK cytotox: 31.6µM*; FLuc inh: inactive

What do the screens show for `O=C(NC1CCN(c2ccc3nnc(-c4ccccc4)n3n2)C1)C1CCCC1` (centres undefined)?
NIH3T3 tox: -17.9%; HEK cytotox: inactive

Results for COc1ccc(NC(=O)c2ccc3oc(-c4ccccn4)nc3c2)cc1 ?
NIH3T3 tox: -26.0%; HEK cytotox: inconclusive

How did COc1cccc(-n2cc(CN(C)Cc3cn(-c4ccccc4)nn3)cn2)c1 do in these assays?
NIH3T3 tox: inconclusive; NPR1 antag: -1.5%; HEK cytotox: 31.6µM*; FLuc inh: inactive

Results for Cc1ccc(Nc2ccnc(N3CCC(NC(=O)NC4CCCC4)CC3)n2)cc1 ?
NIH3T3 tox: -10.1%; HEK cytotox: -27.2%

What do the screens show for `Cc1ccc(CC(=O)N2CCCN(c3cc(-c4ccccc4)[nH]n3)CC2)cc1`?
NIH3T3 tox: inconclusive; NPR1 antag: -18.2%; HEK cytotox: 50.1µM*; FLuc inh: inactive

What do the screens show for `COc1ccccc1CCNC(=O)C1CC(c2ccccc2)CN(C(=O)C2CC2)C1` (centres undefined)?
NIH3T3 tox: inconclusive; NPR1 antag: -0.6%; HEK cytotox: 31.6µM*; FLuc inh: inactive

What do the screens show for `Cn1ncc2c(C(=O)NCCCl)cc(-c3ccccc3C(F)(F)F)nc21`?
NIH3T3 tox: -22.8%; HEK cytotox: -5.2%

How did O=C1CN(S(=O)(=O)Cc2ccccc2)CC2(CCCCC2)N1CC1CC1 do in these assays?
NIH3T3 tox: -27.5%; HEK cytotox: inconclusive

Results for COc1ccccc1NC(=O)Nc1cccc(-c2ccc(N3CCCCC3)nn2)c1 ?
NIH3T3 tox: inconclusive; NPR1 antag: inconclusive; HEK cytotox: inconclusive; FLuc inh: 0.708µM*
